Experimental findings from PubChem BioAssay (NCI) are described below.

Holding throughout (assay): NCI-60 one-dose screen, 48 h (100 = growth as untreated, 0 = no growth, -100 = all killed)
Experiment [1] has as its system HCT-15 colon. Particulars: 10 µM.
The subject of experiment [2] is SNB-75 CNS. The note with it: 10 µM.
Experiment [3] has as its system U251 CNS. The note with it: 10 µM unless noted.
Experiment [4] relates to PC-3 prostate. The note with it: 10 µM.
Experiment [5] concerns SK-MEL-5 melanoma. The note with it: 10 µM unless noted.
In experiment [6] the test system is UACC-62 melanoma. Particulars: 10 µM.
The subject of experiment [7] is LOX IMVI melanoma. The note with it: 10 µM unless noted.
Experiment [8] deals with SK-MEL-28 melanoma. Particulars: 10 µM.

Where “and” joins values, the source holds several entries; their conditions need not be identical. Equal entries are not always repeated. The panel holds about 83,000 compounds, 20% with a hit somewhere; the sample as a whole holds those more often.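 A percent growth of 40 corresponds to 60% growth inhibition; 0 means no net growth; -100 means all cells died. Active threshold: below 10.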 Calls of active or inactive are those of the source.

On to `CCCC1CCC(=C2C(=O)CCC2=O)O1` (stereo unspecified), for which the growth in experiment [1] is 105% (inactive) and 92% (inactive); in experiment [2], 81.8% (inactive) and -17.8% (active); in experiment [3], 102% (inactive) and 98.5% (inactive); in experiment [4] it was 95.1% (inactive) and 103% (inactive); in experiment [5], 88.6% (inactive) and 102% (inactive); in experiment [6] it was 86.8% (inactive) and 93.7% (inactive). Moreover, the growth in experiment [7] is 94.5% (inactive) and 97.6% (inactive); in experiment [8] it was 103% (inactive).

For `O=C(/C=C/c1cccnc1)c1ccccc1`, the growth was 63.2% (inactive) in experiment [1]; 87.8% (inactive) in experiment [2]; 37.3% (inactive) in experiment [3]; 88.1% (inactive) in experiment [4]; 103% (inactive) in experiment [5]; 103% (inactive) in experiment [6]. Further, the growth is 27.5% (inactive) in experiment [7] and 102% (inactive) in experiment [8].

As for `Nc1nc(=S)c2ncn(C3OC(CO)C(O)C3O)c2[nH]1` (stereo unspecified), the growth was 107% (inactive) and 9.43% (active) in experiment [1]; 101% (inactive) and 27.5% (inactive) in experiment [2]; 105% (inactive) and 54.1% (inactive) in experiment [3]; 33.4% (inactive) in experiment [4]; 116% (inactive) and 22.7% (inactive) in experiment [5]; 102% (inactive) and 0.101% (active) in experiment [6]. For the same compound, the growth in experiment [7] was 104% (inactive) and 7.31% (active); in experiment [8], 115% (inactive) and 50.8% (inactive).

With `CCN(CC)c1ccc(NC(C(=O)c2ccccc2)c2ccccc2)cc1` (stereo unspecified), the growth was -16.4% (active) in experiment [1]; 81.7% (inactive) in experiment [2]; -17.5% (active) in experiment [3]; 83.7% (inactive) in experiment [4]; 78.8% (inactive) in experiment [5]; 28.3% (inactive) in experiment [6]. Also, the growth is -43.4% (active) in experiment [7] and 16.9% (inactive) in experiment [8].

For `O=C1C=CC(=CC=C2C=CN(CCCCCCCCCCCO)C=C2)C=C1`, the growth in experiment [1] is 89.8% (inactive); in experiment [2], 53.4% (inactive); in experiment [3], 25% (inactive); in experiment [4], 17.5% (inactive); in experiment [5] it was -54.3% (active); in experiment [6], 29.6% (inactive). Further, the values for the growth in experiment [7] and in experiment [8] were 18.8% (inactive) and 37.6% (inactive), respectively.

Turning to `OCC1OC(n2cnc3c(=S)nc[nH]c32)C(O)C1O` (stereo unspecified), the growth in experiment [1] is 104% (inactive) and 55.5% (inactive); in experiment [2], 110% (inactive) and 60.5% (inactive); in experiment [3] it was 93.5% (inactive) and 83.2% (inactive); in experiment [4], 89.1% (inactive) and 73.1% (inactive); in experiment [5] it was 102% (inactive) and 80.9% (inactive); in experiment [6] it was 92.3% (inactive) and 26.7% (inactive). In addition, the growth was 98.2% (inactive) and 16.1% (inactive) in experiment [7]; 113% (inactive) in experiment [8].

Take `CCN1/C(=C/C=C/C=C/c2sc3ccccc3[n+]2CC)Sc2ccccc21`: the growth in experiment [1] was -20.9% (active); in experiment [2], -45.6% (active); in experiment [3] it was -6.94% (active); in experiment [4], 7.09% (active); in experiment [5], -95.4% (active); in experiment [6], -74.6% (active). In addition, the figures for the growth in experiment [7] and in experiment [8] were -57.5% (active) and -56.6% (active), respectively.
